Data: PubChem BioAssay (NCI)
About 83,000 compounds went through this panel and 20% of them were active in at least one assay; those are over-represented in the sample as a whole.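 Results are percent growth after 48 hours of single-concentration exposure. 100 means growth as in untreated cells, lower positive values show inhibition; negative values down to -100 show cell death.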 A number with no mark means an inactive call. The source made the active and inactive calls. Rule for the calls: active = growth percent below 10; inactive = the rest.

tested on: SR leukemia; assay: NCI-60 one-dose screen, 48 h (100 = growth as untreated, 0 = no growth, -100 = all killed); conditions: 10 µM unless noted

SMILES | growth
CN(C)N1C(=O)c2c(Cl)c(Cl)c(Cl)c(Cl)c2C1=O | 87.5%
O=C(Nc1ccc(Cl)cc1)c1cc(-c2ccc(Cl)cc2)c2sc(=O)[nH]c2n1 | 2% (active)
COc1cnc2c(c1)C(=O)c1c-2n(CCCN2CCNCC2)c(=O)c2cc(Cl)ccc12 | -48.7% (active)
Nc1c(C(=O)C[C@@H](N)CO)ccc2c1C(=O)CCO2 | 30.7%
C=C1C(=O)O[C@H]2[C@H]1CC/C(COC(=O)NCc1ccc(Cn3c(=O)sn(CCCl)c3=O)cc1)=C\CC[C@@]1(C)O[C@@H]21 | 5.35% (active)
O=C1/C(=C/N2N=C(c3ccc(Cl)cc3)CC2c2ccccc2O)SC(=S)N1c1cccc(C(F)(F)F)c1 (configuration not stated) | 42%
COc1cnc2c(c1)C(=O)c1c-2n(CCCN2CCN(C)CC2)c(=O)c2cc(Cl)ccc12 | -9.29% (active)
C[C@H](NC(=O)c1snnc1C1CC1)c1c(F)cccc1Cl | 149%
CC(C)(C)c1ccc(OC(=O)Nc2ccccc2)cc1 | 76.3%
N/C(=N\OC(=O)c1ccccc1)C(C(=O)NOC(=O)c1ccccc1)C1CCCCC1 (configuration not stated) | 4.57% (active)
CC(C)c1ccc2c(c1)CCC1C2CCCC1(C)NCc1ccccc1 (configuration not stated) | 0.88% (active)
Cc1ccncc1NC=O | 93.8%
Nc1c(N)c2ccccc2c2ccccc12 | 94.1%
O=C1/C(=C/c2cc(F)cc(F)c2)Cc2cc(F)cc(F)c21 | 62.8%
CNC(=O)c1c(NC(=O)c2ccc(C(C)C)cc2)sc2c1CCC(=O)C2 | 2.8% (active)
COc1cc(C2CC(c3ccccc3)=NN2C=O)ccc1Oc1ccnc2cc(Cl)ccc12 (configuration not stated) | 50.4%
CO[C@H](C(=O)[C@@H](O)[C@@H](C)O)[C@@H]1Cc2cc3cc(O[C@H]4C[C@@H](O[C@H]5C[C@@H](O)[C@H](O)C(C)O5)[C@H](O)C(C)O4)c(C)c(O)c3c(O)c2C(=O)[C@H]1O[C@H]1C[C@@H](O[C@H]2C[C@@H](O[C@H]3C[C@](C)(O)C(=O)C(C)O3)[C@@H](O)C(C)O2)[C@H](O)C(C)O1 (some centres not stated) | 8.44% (active)
COc1cc(-c2nc(-c3ccc(-c4nc5ccc(F)cc5[nH]4)cc3)no2)cc(OC)c1OC | 32.5%
CC(=O)NC1C(O[C@H]2C[C@H]3[C@@H]4CC=C5C[C@@H](O)CC[C@]5(C)[C@H]4CC[C@]3(C)[C@H]2[C@H](C)C(=O)CCC(C)C)OCC(O)C1O (some centres not stated) | 18.7%
O=C(CCl)Nc1ccc2c(c1)C(=O)c1ccccc1C2=O | -10.3% (active)
Cc1csc(N/N=C/c2ccncc2)n1 | 96.6%
COc1ccc(-c2cnc(-c3ccncc3-c3cccc(OC)c3)o2)cc1 | 10.2%
C#Cc1cccc(Nc2nc3cc([N+](=O)[O-])ccc3nc2Nc2ccc(O)cc2)c1 | 3.34% (active)
COc1cccc(-c2nc3sccn3c2-c2ccnc(NCCN3CCCN(C)S3(=O)=O)n2)c1 | 66.7%

tested on: RPMI-8226 leukemia; assay: as above; conditions: 10 µM unless noted

SMILES | growth
CC1OC(n2c3ccccc3c3c4c(c5c6ccccc6[nH]c5c32)C(=O)N(CCN[C@H]2CCC[C@@H]2N)C4=O)CC(O)C1O (some centres not stated) | 4.77% (active)
Oc1ccc(-c2nnc3c4[nH]ccc4ncn23)cc1 | 97.7%
Nc1c(Br)cc2c(c1Br)Cc1cc(Cl)ccc1-2 | 105%
C#C[C@]1(O)CC[C@H]2[C@@H]3CC=C4c5sc(-c6cccc(Br)c6)nc5CC[C@]4(C)[C@H]3CC[C@@]21C | 2.09% (active)
O=C1NN(C(=O)c2ccccc2)C(c2ccc(Cl)c(Cl)c2)=C/C1=C\c1ccccc1[N+](=O)[O-] | 2.27% [6.75 µM] (active)
NS(=O)(=O)c1ccc(CCn2c(SCC(=O)N/N=C/c3cc4ccccc4[nH]3)nc3ccccc3c2=O)cc1 | 24.4%
CC(C)CC(=O)C(CCc1ccccn1)C(C)C (configuration not stated) | 95.8%
Cc1cc(C#Cc2ccc(C(C)(C)C)cc2)ccc1-n1c(/C=C/c2c(Cl)cccc2Cl)nc2ccccc2c1=O | 91.5%
CCOC(=O)c1ccc(NC(=O)CSC(N)=O)cc1 | 87.3%
CCOCCNc1ccc(S(=O)(=O)c2ccc(N)cc2)cc1N | 92.9%
CC(=O)O[C@@H]1CC2C(C)(C)CCCC2(C)C2=C1C(=O)C(C(C)C)=CC2=O (some centres not stated) | 2.06% (active)
CCN(CC)CCCC(C)Nc1c(-c2ccccc2)cnc2cc(Cl)ccc12 (configuration not stated) | 27.4%
COc1ccc(CNc2c3ccccc3nc3ccccc23)cc1F | -5.78% (active)
Clc1ccc(-c2cnc3c(-c4ccnc(N5CCNCC5)c4)cnn3c2)cc1 | -39% (active)
CN(C)N1C(=O)c2c(Cl)c(Cl)c(Cl)c(Cl)c2C1=O | 97%
O=C(Nc1ccc(Cl)cc1)c1cc(-c2ccc(Cl)cc2)c2sc(=O)[nH]c2n1 | -6.18% (active)
COc1cnc2c(c1)C(=O)c1c-2n(CCCN2CCNCC2)c(=O)c2cc(Cl)ccc12 | -64.9% (active)
Nc1c(C(=O)C[C@@H](N)CO)ccc2c1C(=O)CCO2 | 19.2%
C=C1C(=O)O[C@H]2[C@H]1CC/C(COC(=O)NCc1ccc(Cn3c(=O)sn(CCCl)c3=O)cc1)=C\CC[C@@]1(C)O[C@@H]21 | 2.37% (active)

SMILES | growth
O=C1/C(=C/N2N=C(c3ccc(Cl)cc3)CC2c2ccccc2O)SC(=S)N1c1cccc(C(F)(F)F)c1 (configuration not stated) | 25.4%
COc1cnc2c(c1)C(=O)c1c-2n(CCCN2CCN(C)CC2)c(=O)c2cc(Cl)ccc12 | 43.5%
C[C@H](NC(=O)c1snnc1C1CC1)c1c(F)cccc1Cl | 130%
CC(C)(C)c1ccc(OC(=O)Nc2ccccc2)cc1 | 105%
N/C(=N\OC(=O)c1ccccc1)C(C(=O)NOC(=O)c1ccccc1)C1CCCCC1 (configuration not stated) | 41.5%
CC(C)c1ccc2c(c1)CCC1C2CCCC1(C)NCc1ccccc1 (configuration not stated) | -35.2% (active)
Cc1ccncc1NC=O | 99.9%
Nc1c(N)c2ccccc2c2ccccc12 | 94.8%
O=C1/C(=C/c2cc(F)cc(F)c2)Cc2cc(F)cc(F)c21 | 94.1%
CNC(=O)c1c(NC(=O)c2ccc(C(C)C)cc2)sc2c1CCC(=O)C2 | -26.2% (active)
COc1cc(C2CC(c3ccccc3)=NN2C=O)ccc1Oc1ccnc2cc(Cl)ccc12 (configuration not stated) | 32.1%
CO[C@H](C(=O)[C@@H](O)[C@@H](C)O)[C@@H]1Cc2cc3cc(O[C@H]4C[C@@H](O[C@H]5C[C@@H](O)[C@H](O)C(C)O5)[C@H](O)C(C)O4)c(C)c(O)c3c(O)c2C(=O)[C@H]1O[C@H]1C[C@@H](O[C@H]2C[C@@H](O[C@H]3C[C@](C)(O)C(=O)C(C)O3)[C@@H](O)C(C)O2)[C@H](O)C(C)O1 (some centres not stated) | -21% (active)
COc1cc(-c2nc(-c3ccc(-c4nc5ccc(F)cc5[nH]4)cc3)no2)cc(OC)c1OC | -15.3% (active)
CC(=O)NC1C(O[C@H]2C[C@H]3[C@@H]4CC=C5C[C@@H](O)CC[C@]5(C)[C@H]4CC[C@]3(C)[C@H]2[C@H](C)C(=O)CCC(C)C)OCC(O)C1O (some centres not stated) | -9.81% (active)
O=C(CCl)Nc1ccc2c(c1)C(=O)c1ccccc1C2=O | -59.1% (active)
Cc1csc(N/N=C/c2ccncc2)n1 | 131%
COc1ccc(-c2cnc(-c3ccncc3-c3cccc(OC)c3)o2)cc1 | 8.95% (active)
C#Cc1cccc(Nc2nc3cc([N+](=O)[O-])ccc3nc2Nc2ccc(O)cc2)c1 | 11.9%
COc1cccc(-c2nc3sccn3c2-c2ccnc(NCCN3CCCN(C)S3(=O)=O)n2)c1 | 103%
